Bioassay records: PubChem BioAssay, National Center for Advancing Translational Sciences (NCATS)
Compounds with a hit are over-represented: about 7.9% of the library has one in this group of screens.
HCV inhibitor: blocks hepatitis C virus; hit rate 3.4% among 340,000; Huh7.5.1 HCVcc-Cre infection, luciferase reporter, 44 h; Potency, µM (titrated, usually from 41.8 µM), without a hit: at the highest dose activity change, negative = inhibition, most hits filed as inhibitors; AID 651820; active means well fitted inhibition curve with a large enough effect; inconclusive means small, poorly fitted or top-dose-only effect, or another doubt; inactive means no such curve, though single readings can be large or run the other way; further: potency means the concentration at half of the fitted maximal effect
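1,000 cells/well; 4 h culture; + compound; + HCVcc-Cre (~0.5 moi); 44 h; luciferase substrate, RT 15 min; read 15 sec.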
MARV entry inh: Marburg virus entry inhibition. AID 540276. Marburg virus pseudotyped entry inhibition, cell reporter. hit rate 1.8% among 300,000. Potency, µM (doses to about 37.8 µM), for inactives: top-dose activity change, negative = inhibition, hits mostly inhibitors; calls by dose curve; tested in HEK293 cells; further: potency means the concentration at half of the fitted maximal effect
FMDV antiviral: blocks foot and mouth disease virus; AID 1159524; hit rate 1.2% among 410,000; Potency, µM (doses to about 57.9 µM), without a hit: at the highest dose activity change, negative = inhibition, hits mostly inhibitors; FMDV antiviral cell-based qHTS; calls by dose curve; tested in HEK293T cells; further: read-out not given here; potency means the concentration at half of the fitted maximal effect; nearly all actives have a fitted effect of over 45% in size
HCMV inh: blocks human cytomegalovirus replication; hit rate 4.5% among 410,000; AID 1259415; HFF cells, HCMV-luciferase reporter, 72 h; active compounds read low; activity change, negative = inhibition, % at 57.5 µM; in the data active means activity change below about -60%; inconclusive means no clear call, values can overlap the other calls; inactive means above about -39%
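Screen run at 2 compound doses on HFFs infected with reporter HCMV, MOI 1 PFU/cell. Luciferase activity from cell lysates at 72 h post infection gave inhibition relative to buffer-only and Salinomycin wells.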
LASV entry inh: inhibitors of Lassa virus binding or cell entry; AID 540256; Lassa virus pseudotype entry inhibition, cell reporter; hit rate 1.2% among 300,000; Potency, µM (top dose mostly 37.9 µM), inactives show at the top dose activity change, negative = inhibition, usual class: inhibitors; calls by dose curve; tested in HEK293 cells; further: potency means the concentration at half of the fitted maximal effect; nearly all actives have a fitted effect of over 50% in size
Starred values were filed as active, the others as inactive; u = inconclusive; x = no result shown; ! = not confirmed by another sample; [ ] = dose if it differs, or a comment. On the % scale 0 is the no-effect control and ±100 the full control effect.

SMILES	HCV inhibitor	MARV entry inh	FMDV antiviral	HCMV inh	LASV entry inh
COc1ccc(/C=N/Nc2nnc(C)n2N)cc1OC	22%	u	5%	-61*	u
COc1cccc(C(=O)COC(=O)CCC(=O)c2ccccc2)c1	6%	x	0%	-18	x
CCOc1ccc(-c2cc(C(=O)NCc3cc(OC)cc(OC)c3)[nH]n2)c(C)c1	x	x	-4%	-11	x
Clc1cccc(Cl)c1C[n+]1ccc2ccccc2c1	u	x	-23%	-94*	x
Cc1ccc(S(=O)(=O)N2CC3=C(C2)C2CC2(C)C3)cc1 (centres undefined)	x	x	-10%	-34	x
CC(=O)c1ccc(N2CCN(c3ncnc4c3nc3n4CCCC3)CC2)cc1	x	x	18µM*	-86*	-14%[46.1 µM]
COc1cccc(NC(CNS(=O)(=O)c2ccc(Cl)cc2)c2ccccc2)c1 (centres undefined)	x	u	-20%	-100*	u
Cc1cc(Cl)ccc1OCC(=O)N(Cc1cccs1)C1CCS(=O)(=O)C1 (centres undefined)	3%	u	-26%	-14	-25%
O=C(NCCc1cccc(F)c1)C1CCN(S(=O)(=O)c2ccccc2)CC1	-7%	x	-16%	-36	x
CCCS(=O)(=O)NCc1c(C)ncc2c1CCN(C(=O)c1ccc(Cl)cc1)C2	x	x	3%	x	x
O=C(O)c1cc(-c2ccccc2)n(-c2ccccc2C(=O)O)n1	14%	17%	13%	-100*	6%
CN(C)CCCNc1cc(C(C)(C)C)nc2c(-c3ccc(Cl)cc3)cnn12	10µM*	u	1%	-103*	u
Cc1cc(N2CCOCC2)nc2ccc(NC(=S)N3CCN(c4ccccc4)CC3)cc12	u	u	0%	u	u
O=C(NCC1CCC2(CCN(Cc3cc4ccccc4o3)CC2)O1)c1ccccc1 (centres undefined)	x	x	0%	x	x
Cn1ccc(C(=O)OCC(=O)Nc2cccc(Cl)c2)n1	16%	8%[46.1 µM]	16%	3	2%
CCCCn1c(N)c(N(CCOC)C(=O)C2CCN(S(=O)(=O)c3ccc(F)cc3)CC2)c(=O)[nH]c1=O	1%	18%	-28%	-36	11%
Cc1ccsc1CN(C)Cc1nc(C2CC2)no1	6%	-2%[46.1 µM]	6%	-29	2%[46.1 µM]
CN1CCN(c2ncc3c(n2)CCN(Cc2ccccc2Cl)C3)CC1	x	x	-4%	-9	-6%[46.1 µM]
CCOC(=O)c1c(NC(=O)CSc2nnc(-c3ccccc3)n2CC)sc(C(C)=O)c1C	u	u	u	19	-10%
COc1ccc(-c2ccc(CO)o2)cc1N	-12%	0%[14.2 µM]	15%	34	-21%
CC(C)(C)NC(=O)C(c1ccco1)N(Cc1ccc2c(c1)OCO2)C(=O)c1snc(C(N)=O)c1N (centres undefined)	-10%	u	19%	-20	u
O=c1cc2c(nn1Cc1cccc([N+](=O)[O-])c1)-c1ccccc1CC2	13µM*	x	-7%	-18	x
CCc1nc2ccccc2c(C(=O)OCC(=O)Nc2cccc(S(=O)(=O)N3CCOCC3)c2)c1C	11µM*	4.6µM*	20µM*	-32	u
CCN(C(=O)CCS(=O)(=O)c1ccc2c(c1)oc(=O)n2C)c1ccc(OC)cc1	20%	-3%[46.1 µM]	-7%	-64*!	u
COc1ccc2c(c1)CCC1[C@@H]2CCC2(C)[C@@H](NCCCCCCN3C(=O)C=CC3=O)CC[C@@H]12 (some centres undefined)	x	x	-8%	x	x
SMILES	HCV inhibitor	MARV entry inh	FMDV antiviral	HCMV inh	LASV entry inh
CO[C@H]1[C@H](NC(=O)c2ccco2)c2ccccc2C12CCN(Cc1cc(Cl)ccc1O)CC2	x	x	-21%	x	x
CCC(Cc1ccccc1)NCc1c(C(=O)O)c(C)n(Cc2ccccc2)c1C (centres undefined)	-12%	u	-8%	-74*	-29%[46.1 µM]
C=C1C(=O)OC2CC(C)C3C=CC(=O)C3(C)C(O)C12 (centres undefined)	2.5µM*	0.63µM*	8.9µM*	x	1.3µM*
COc1cc(OC)cc(-c2cc3nc(C)c(CCC(=O)NCc4ccccc4)c(C)n3n2)c1	u	11µM*	5.6µM*	-69*	8.9µM*
CN=c1sc2ccccc2n1C[C@@H](O)COCc1ccco1	x	0%[46.1 µM]	x	x	x
S=c1[nH]c(-c2ccc(Cl)cc2)cs1	9%	0%[46.1 µM]	9%	-62*	x
Cc1cc(C)cc(NC(=S)NCc2ccc3[nH]c4c(c3c2)CCCC4)c1	u	u	-10%	-40	3.7µM*
